Measurements reported in the supplement of paper PMC8726507.
Unmarked numbers belong to inactive results.

test system: Plasmodium falciparum NF54-HGL (transmission to Anopheles stephensi); assay: percentage of barcode signal found in uninfected mosquitoes (transmission-blocking activity); higher = stronger blocking of transmission to mosquito, active = 80 or more; settings: 10 µM; gametocyte preincubation time 24 h; readout time post-feed 8 days
Protocol: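 The mixture was fed to Anopheles stephensi in 96-well plates as blood meals tagged with DNA-barcoded Asaia bacteria. Eight days later, mosquitoes were classed infected or uninfected by luminescence (mean + 5 SD of unfed controls). Barcodes were quantified by Luminex MagPlex-TAG in the pooled uninfected and infected Asaia cultures, background-corrected, and the score is % of barcode signal in uninfected mosquitoes = 100*Iu/(Iu+Ii).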

| Structure (SMILES) | percentage of barcode signal found in uninfected mosquitoes [%] |
| --- | --- |
| Cc1nn(Cc2ccccc2)c(Cl)c1C(=O)NC1CCCCCC1 | 2.01 |
| Cc1cc(C2=NOC(c3cc(Cl)c(F)c(Cl)c3)(C(F)(F)F)C2)ccc1C(=O)NCc1ccc2c(c1)C(C)(C)OB2O (centres undefined) | 43.3 |
| Nc1c2c(nc3sc4c(c13)CCCC4)CCCC2 | 42 |
| CC(C)(C)C(O)C(Oc1ccc(-c2ccccc2)cc1)n1cncn1 (centres undefined) | -1.02 |
| CO/C=C(/C(=O)OC)c1ccccc1Oc1cc(Oc2ccccc2C#N)ncn1 | 69.5 |
| CC1COC(Cn2cncn2)(c2ccc(Oc3ccc(Cl)cc3)cc2Cl)O1 (centres undefined) | 19.1 |
| CCc1nn(C)c(C(=O)NCc2ccc(Oc3ccc(C)cc3)cc2)c1Cl | 25.8 |
| CC1(C)OB(O)c2ccc(C3=NOC(c4cc(Cl)c(F)c(Cl)c4)(C(F)(F)F)C3)cc21 (centres undefined) | -4.84 |

same assay, conditions: 20 µM; gametocyte preincubation time 24 h; readout time post-feed 8 days

| Structure (SMILES) | percentage of barcode signal found in uninfected mosquitoes |
| --- | --- |
| O=C1O[C@@H](COc2ccon2)CN1c1cc(F)c(C2=CCN(Cc3ccccc3)CC2)c(F)c1 | 29.7% |
| Cc1nn(C)c(C)c1NS(=O)(=O)c1c(Cl)cc(-c2ccnc(N3CCNCC3)c2)cc1Cl | 48.9% |
| CO/N=C(\C(=O)OC)c1ccccc1CO/N=C(\C)c1cccc(C(F)(F)F)c1 | 83.6% (active) |
| Cc1cccc(C(=O)Nc2ccnc(N(C)C3CCN(CC(C)C)CC3)c2)c1 | 46.4% |
| O=C1O[C@@H](CO)CN1c1cc(F)c(C2=CCN(Cc3ccccc3)CC2)c(F)c1 | 0.248% |
| CO[C@@H]1CN(c2ccc(C#CC3(O)CN4CCC3CC4)c(Cc3ccccc3)n2)C[C@H]1O (some centres undefined) | 43% |
